Screening results: PubChem, Johns Hopkins Ion Channel Center
A selection: hits, their analogues and other compounds. The true share with any hit is near 1.6%.
KCNQ2 block: blocks the rat KCNQ2 potassium channel; AID 2156; CHO-K1 KCNQ2, FluxOR thallium flux, 20 min; stronger effect = lower value; O88943; B-score at 10 µM; 1.1% of 310,000 active;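 active = fluorescence ratio B-score at most minus 3 library SDs, with starting brightness B-score within 2 library SDs, cut at about -5.5 in these data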
KCNQ2 enhance: enhances the rat KCNQ2 potassium channel | CHO-K1 KCNQ2, FluxOR thallium flux fluorescence; stronger effect = higher value | B-score at 10 µM | 0.54% of 310,000 active;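 active = fluorescence ratio B-score at least 3 SD of library B-scores, with initial fluorescence B-score within 3 of them, cut at about 5.3 in these data; same plate scores as AID 2156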;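 also: B-score of peak minus minimum over baseline fluorescence ratio after K+ and Tl+ stimulus; positive B-score means potentiation of KCNQ2 with more thallium influx and brighter signal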
Kir21 conf inh: confirmation of mouse Kir2.1 potassium channel inhibitors | shares compounds with KCNQ2 enhance | Kir2.1-expressing cells, FluxOR thallium flux fluorescence; stronger effect = lower value | Tl flux remaining, % of negative control (stronger effect = lower value), % at 10 µM | 41% of 2,300 active | AID 2032;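 active = Primary-screen hit whose thallium flux fell at least 3 control SD below untreated wells in both duplicates, with normal baseline fluorescence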
HEK293 Tl flux: parental HEK293 activity in Kir2.1 inhibitor counter-screen | 19% of 2,300 active | FluxOR signal as % of negative control (100 = no effect), % at 10 µM | shares compounds with KCNQ2 enhance | parental HEK293 cells, FluxOR thallium flux fluorescence; 0% = unstimulated blank wells | AID 2105;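 active = dye signal at least 3 control SD above or below untreated wells in both duplicates, raw fluorescence within 3, either direction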;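 also: percent is based on the flux ratio of peak minus minimum fluorescence over baseline F0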
CHO-K1 Tl ctr: alters thallium flux in parental CHO-K1 cells, KCNQ2 counter-screen. 43% of 1,200 active. FluxOR thallium flux fluorescence; zero = vehicle mean+3SD, 100% = vehicle-minus-blank window. AID 2282. shares compounds with KCNQ2 enhance. activity increase over 3SD of controls, % at 10 µM;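 active = signal rise of at least 3 SD above the untreated control mean, in both duplicate wells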;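 also: counter screen of KCNQ2 potentiator hits so any rise reflects channel-independent effects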
KCNQ1 pot spec: human KCNQ1 counter-target activity of KCNQ2 potentiators. CHO KCNQ1 stable, FluxOR thallium flux fluorescence; beyond 3SD, as % of vehicle-control signal. 28% of 1,200 active. AID 2283. shares compounds with KCNQ2 enhance. activation over 3SD threshold, % at 10 µM;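 active = fluorescence ratio rise of at least 3 SD of vehicle wells above their mean, in both replicate wells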
KCNQ2 pot confirm: confirmation of rat KCNQ2 potassium channel potentiators | potentiation, less the hit threshold, % at 10 µM | AID 2287 | CHO-KCNQ2 cells, FluxOR thallium flux fluorescence | 68% of 1,200 active | shares compounds with KCNQ2 enhance;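 active = fluorescence ratio rising 3 SD or more over the vehicle control mean in both replicates, plus primary screen hit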;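 also: peak minus minimum thallium fluorescence divided by baseline after K/Tl stimulus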
Kir21 spec: selectivity of KCNQ2 potentiators: effect on mouse Kir2.1; 2% of 1,200 active; activity over 3SD threshold, % at 10 µM; HEK293 Kir2.1, FluxOR thallium flux fluorescence; shares compounds with KCNQ2 enhance;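 active = fluorescence ratio rise of at least 3 SD above the vehicle-control mean, seen in both replicates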
KCNQ2 W236L pot: KCNQ2 potentiators acting on retigabine-insensitive rat KCNQ2 W236L mutant; shares compounds with KCNQ2 enhance; current increase over 3SD of negative controls (%), stronger effect = higher value, % at 25 µM; 10% of 940 active; CHO KCNQ2-W236L, automated patch clamp current;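 active = current increase at least 3 SD of the untreated controls above them in both duplicate recordings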
Target sequence (O88943 whole entry W236L, looked up): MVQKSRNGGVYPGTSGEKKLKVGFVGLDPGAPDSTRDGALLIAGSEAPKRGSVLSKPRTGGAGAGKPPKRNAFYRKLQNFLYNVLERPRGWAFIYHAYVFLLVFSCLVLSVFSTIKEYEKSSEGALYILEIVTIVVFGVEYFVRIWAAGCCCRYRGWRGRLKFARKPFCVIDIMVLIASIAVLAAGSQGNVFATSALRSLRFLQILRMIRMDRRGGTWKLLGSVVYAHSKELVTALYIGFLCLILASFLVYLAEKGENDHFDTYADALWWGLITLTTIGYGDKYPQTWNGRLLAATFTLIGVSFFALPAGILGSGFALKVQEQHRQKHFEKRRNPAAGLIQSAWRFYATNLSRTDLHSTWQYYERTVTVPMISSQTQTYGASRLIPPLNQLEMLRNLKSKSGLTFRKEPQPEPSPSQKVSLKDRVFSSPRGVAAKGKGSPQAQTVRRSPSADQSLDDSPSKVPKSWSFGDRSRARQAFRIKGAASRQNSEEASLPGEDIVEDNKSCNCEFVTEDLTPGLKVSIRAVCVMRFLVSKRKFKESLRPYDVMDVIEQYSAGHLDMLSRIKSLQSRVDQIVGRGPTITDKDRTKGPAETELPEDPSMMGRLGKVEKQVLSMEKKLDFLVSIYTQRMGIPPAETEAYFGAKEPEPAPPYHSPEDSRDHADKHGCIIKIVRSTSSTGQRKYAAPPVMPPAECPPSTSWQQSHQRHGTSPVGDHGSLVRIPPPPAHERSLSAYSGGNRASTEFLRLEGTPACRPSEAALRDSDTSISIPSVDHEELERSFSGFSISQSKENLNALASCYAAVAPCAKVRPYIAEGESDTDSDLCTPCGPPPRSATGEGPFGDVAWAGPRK
Hits are given with their value; . = inactive; / = no result shown.

SMILES | KCNQ2 block | KCNQ2 enhance | Kir21 conf inh | HEK293 Tl flux | others
COc1ccc(C(=O)NCCCNC(=O)c2ccccn2)cc1 | . | . | / | /
COc1ccccc1NC(=O)CN1C(=O)CC(C)S(=O)(=O)c2ccccc21 (stereo unspecified) | . | . | / | /
CC/C(=N/N=C(/CC)c1ccc(O)cc1)c1ccc(O)cc1 | . | / | / | /
Cc1ccc2c(CC(=O)OCc3nc(N)nc(Nc4ccccc4C)n3)coc2c1 | . | 11 | . | . | CHO-K1 Tl ctr=17;KCNQ1 pot spec=.;KCNQ2 pot confirm=15;Kir21 spec=.;KCNQ2 W236L pot=.
CCOC(=O)c1c(-c2ccccc2)c2cc(OC)ccc2n1CCCN(C)C | . | / | 36% | .
CC1=C(C(=O)Nc2ccccc2)C(c2ccco2)C(C#N)=C(SCC(=O)OC(C)C)N1 (stereo unspecified) | . | . | / | /
C[C@H](NC(=O)[C@@H]1CSC2c3ccccc3C(=O)N21)C(=O)NCc1c(F)cccc1Cl (stereo partly specified) | . | / | / | /
COc1ccccc1NC(=O)Cc1ccc(-c2ccccc2)cc1 | . | / | / | /
O=C(NN1CC(C(=O)OCc2ccc(Br)cc2)CC1=O)c1ccccc1 (stereo unspecified) | . | 9.73 | . | . | CHO-K1 Tl ctr=12.8;KCNQ1 pot spec=.;KCNQ2 pot confirm=55.4;Kir21 spec=.;KCNQ2 W236L pot=3.6%
COc1ccc(CNS(=O)(=O)c2cc(-c3cc(C)no3)ccc2C)cc1OC | . | / | / | /
CC(=O)N1c2ccc(S(=O)(=O)N3CCC(C(=O)N4CCN(c5ccccc5F)CC4)CC3)cc2CC1C (stereo unspecified) | . | . | / | /
CSc1nnc(-c2sccc2OCc2ccccc2)n1C | . | / | / | /
Cc1ccc(C(C)NC(=S)NC2CCCCC2)cc1C (stereo unspecified) | . | 25 | . | . | CHO-K1 Tl ctr=.;KCNQ1 pot spec=8.7;KCNQ2 pot confirm=103;Kir21 spec=.;KCNQ2 W236L pot=.
CCOc1cc(C(=O)Nc2cccc(OCC(=O)N3CCOCC3)c2)cc(OCC)c1OCC | . | / | / | /
CCc1c(C)c2ccc(OCC(=O)NCC3CCC(C(=O)O)CC3)cc2oc1=O (stereo unspecified) | . | . | / | /
COc1ccc(OCCN(C)Cc2ccccc2)cc1 | . | / | / | /
CCn1cc(Cl)c(C(=O)Nc2c(C)nn(Cc3c(F)c(F)c(F)c(F)c3F)c2C)n1 | . | . | / | /
Cn1c(N)c(C(=O)COC(=O)c2ccc([N+](=O)[O-])o2)c(=O)n(C)c1=O | . | . | / | /
Cc1ccc(S(=O)(=O)Nc2cccc(C(=O)N3CCOCC3)c2)c(C)c1NS(C)(=O)=O | . | . | / | /
COc1ccc(C(=O)Nc2ccnc(-c3cccnc3)n2)cc1 | . | 5.3 | . | . | CHO-K1 Tl ctr=.;KCNQ1 pot spec=.;KCNQ2 pot confirm=.;Kir21 spec=.
CN(C)CC1CCCCC1C1(O)c2ccccc2CSc2sccc21 (stereo unspecified) | . | . | 69.0% | .
c1ccc2c(c1)CCN(c1ncnc3c1[nH]c1ccccc13)C2 | . | / | / | /
O=c1[nH]cc(I)cc1I | . | 7.4 | . | . | CHO-K1 Tl ctr=133;KCNQ1 pot spec=32;KCNQ2 pot confirm=.;Kir21 spec=.
COc1ccc(CNc2nc3ccccc3n2CCN2CCCCC2)cc1 | . | / | / | /
COc1ccc(C(=O)CC(=O)c2ccccc2)cc1 | . | . | / | /
SMILES | KCNQ2 block | KCNQ2 enhance | Kir21 conf inh | HEK293 Tl flux | others
O=C(NCc1ccc(Cl)cc1Cl)Nc1ccccc1 | . | 11 | . | . | CHO-K1 Tl ctr=.;KCNQ1 pot spec=4.9;KCNQ2 pot confirm=29;Kir21 spec=.;KCNQ2 W236L pot=9.9%
CS(=O)(=O)N(CC(=O)N1CCCCC1)C1CCCCC1 | . | 13 | . | . | CHO-K1 Tl ctr=.;KCNQ1 pot spec=.;KCNQ2 pot confirm=.;Kir21 spec=.
CSCCC(NS(=O)(=O)c1ccc(Cl)cc1)C(=O)OCc1c(Cl)cccc1Cl (stereo unspecified) | . | / | / | /
O=C(Oc1ccccc1)c1cc2ccccc2oc1=O | . | / | / | /
Cc1cc(C)cc(NC(=S)N2CCN(S(=O)(=O)c3ccccc3)CC2)c1 | . | / | / | /
COc1cc(CNCCCN2CCOCC2)cc(Br)c1OCc1ccc(Cl)cc1 | . | / | 33.0% | .
CCCCCCCN1CCC(=O)N([C@H](CO)CC(C)C)CC1 | . | / | / | /
COc1cc(CNc2ccc(C(=O)O)cc2)cc(Br)c1OCC(=O)NC(C)(C)C | . | / | / | /
CN(C)C(CNC(=O)CCc1nc2cc(Cl)ccc2n(Cc2ccccc2)c1=O)c1ccccc1 (stereo unspecified) | . | / | 74% | .
CCOc1cc(CNCc2ccccc2)ccc1OCc1ccc(Cl)cc1 | . | / | / | /
CCCN(C(=O)c1cn(-c2ccccc2)nc1-c1ccc(OC)cc1)C1CCS(=O)(=O)C1 (stereo unspecified) | . | / | / | /
C=CCNC(=S)Nc1sc2c(c1C(=O)OCC)CC(C(C)C)OC2 (stereo unspecified) | . | 8.8 | . | 197% | CHO-K1 Tl ctr=22;KCNQ1 pot spec=84;KCNQ2 pot confirm=14;Kir21 spec=.;KCNQ2 W236L pot=.
CCN(CC)CCCNC(=O)c1ccc(N2CCCCC2)c(NS(=O)(=O)c2ccc(C)cc2)c1 | . | / | / | /
CCO[C@H]1OC(C(N)=O)=C[C@@H](C2CC2)[C@@H]1CCCO | . | / | / | /
CCS(=O)(=O)n1nc(NCc2cccc(OC)c2)nc1NCc1cccc(OC)c1 | . | 15 | / | / | CHO-K1 Tl ctr=78;KCNQ1 pot spec=.;KCNQ2 pot confirm=.;Kir21 spec=.
CCN(CC)CCNc1nc(C(F)(F)F)nc2c1nnn2Cc1ccccc1 | . | . | / | /
CCc1nc(C)cn1S(=O)(=O)c1cc(Cl)c(OC)cc1Cl | . | . | 58% | .
COc1cc(CNC2CCCC2)cc(Cl)c1OCc1ccccc1Cl | . | / | 31% | .
CC(CCCCC(=O)Nc1ccc(C(F)(F)F)cc1)NCCc1cnc[nH]1 (stereo unspecified) | . | / | / | /
Cc1cc2nnc(SCC(=O)NC3CCCCC3)n2c(N)n1 | . | . | / | /
CCC1=NN(C(=O)c2ccc(Cl)cc2)C(O)(c2ccccc2)C1 (stereo unspecified) | . | . | / | /
COc1ccc(N2CCN(Cc3cc4c(cc3O)CCC4)CC2)cc1 | . | . | / | /
COCCNc1c2c(nc3c(-c4ccccc4)c(C)nn13)CCCC2 | . | / | / | /
CCN(C(=O)CSc1nnc(C)n1-c1ccccc1)C1CCS(=O)(=O)C1 (stereo unspecified) | . | . | / | /
Cc1cc(S(=O)(=O)NCc2ccco2)c(C)cc1Cl | . | / | / | /
CN(Cc1cccc(Cl)c1Cl)CC(O)COc1ccccc1 (stereo unspecified) | . | / | / | /
c1ccc(CN2c3ccccc3-c3nc4ccccc4n3C2c2ccccn2)cc1 (stereo unspecified) | . | / | / | /
CC(C)c1nc2sc3c(=O)[nH]c(=S)[nH]c3c2c2c1CCC2 | . | . | / | /
